In PubChem BioAssay (NCI):
This is part of a sample that, as a whole, favours compounds with a hit. Of some 83,000 tested, about 20% had one in any assay.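 Step 1: grow cells in 96-well plates. Step 2: add test compound at a single concentration. Step 3: incubate 48 h. Step 4: record percent growth.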 Active and inactive are the calls of the source. The calls were made as follows: active = growth percent below 10; inactive = the rest.

How the values were obtained:
Experiment in all cases: NCI-60 one-dose screen, 48 h (100 = growth as untreated, 0 = no growth, -100 = all killed)
Settings in all cases: 10 µM unless noted
HCT-15 colon = test system: HCT-15 colon
HT29 colon = test system: HT29 colon
SNB-75 CNS = test system: SNB-75 CNS
SNB-19 CNS = test system: SNB-19 CNS
U251 CNS = test system: U251 CNS
PC-3 prostate = test system: PC-3 prostate
SK-MEL-5 melanoma = test system: SK-MEL-5 melanoma
UACC-62 melanoma = test system: UACC-62 melanoma
LOX IMVI melanoma = test system: LOX IMVI melanoma
SK-MEL-28 melanoma = test system: SK-MEL-28 melanoma
SK-MEL-2 melanoma = test system: SK-MEL-2 melanoma
EKVX NSCLC = test system: EKVX NSCLC
SN12C renal = test system: SN12C renal
UO-31 renal = test system: UO-31 renal
TK-10 renal = test system: TK-10 renal
ACHN renal = test system: ACHN renal
CAKI-1 renal = test system: CAKI-1 renal
CCRF-CEM leukemia = test system: CCRF-CEM leukemia
MOLT-4 leukemia = test system: MOLT-4 leukemia

Measured: growth

N=C(N)c1ccc(OCCCCCCCCCCOc2ccc(C(=N)N)cc2)cc1
inactive: HCT-15 colon 37.3% | UO-31 renal 43.9%
active: HT29 colon -90.8% | SNB-75 CNS -76.9% | SNB-19 CNS -91.9% | U251 CNS -85.5% | PC-3 prostate -91.3% | SK-MEL-5 melanoma -96.1% | UACC-62 melanoma -97.2% | LOX IMVI melanoma -97.3% | SK-MEL-28 melanoma -93.9% | SK-MEL-2 melanoma -90.3% | EKVX NSCLC -84.4% | SN12C renal -96.3% | TK-10 renal -93.5% | ACHN renal -21.3% | CAKI-1 renal -94.8% | CCRF-CEM leukemia -47.8% | MOLT-4 leukemia -61%

O=C1c2ccccc2C(=O)c2c([N+](=O)[O-])ccc(Cl)c21
inactive: HCT-15 colon 75.9% | HT29 colon 39.4% | SNB-75 CNS 96.4% | SNB-19 CNS 99.1% | U251 CNS 65.6% | PC-3 prostate 82.4% | SK-MEL-5 melanoma 97.9% | UACC-62 melanoma 96.5% | LOX IMVI melanoma 55.4% | SK-MEL-28 melanoma 106% | SK-MEL-2 melanoma 107% | EKVX NSCLC 113% | SN12C renal 97.5% | UO-31 renal 76.6% | TK-10 renal 87.6% | ACHN renal 85.5% | CAKI-1 renal 39.4% | CCRF-CEM leukemia 63.2% | MOLT-4 leukemia 86.2%

O=C(CCN1CCCC1)Nc1ccc2c(NCCCCc3ccccc3)c3ccccc3nc2c1
inactive: HCT-15 colon 17% | SNB-75 CNS 16.6% | UACC-62 melanoma 65.2% | EKVX NSCLC 38.3% | UO-31 renal 37% | ACHN renal 24.8%
active: HT29 colon 6.39% | SNB-19 CNS -49.5% | U251 CNS -57.8% | PC-3 prostate -56.8% | SK-MEL-5 melanoma -30.9% | LOX IMVI melanoma -89.3% | SK-MEL-28 melanoma -63.4% | SK-MEL-2 melanoma -7.21% | SN12C renal -60.8% | TK-10 renal -36.5% | CAKI-1 renal 9.94% | CCRF-CEM leukemia -25.2% | MOLT-4 leukemia -26.2%

Cc1cc2nc3c4cccc(O)c4n(CCN(C)C)c3nc2cc1C
active: LOX IMVI melanoma 8.06% | UO-31 renal 6.09% | ACHN renal 8.22% | MOLT-4 leukemia 6.01%
inactive: HCT-15 colon 21.6% | HT29 colon 31.1% | SNB-75 CNS 25.8% | SNB-19 CNS 38.4% | U251 CNS 35.5% | PC-3 prostate 35.6% | SK-MEL-5 melanoma 39.3% | UACC-62 melanoma 49.5% | SK-MEL-28 melanoma 75.6% | SK-MEL-2 melanoma 54.2% | EKVX NSCLC 42.2% | SN12C renal 29.6% | TK-10 renal 72.8% | CAKI-1 renal 13.2% | CCRF-CEM leukemia 27%

O=C(/C=C/c1ccc(F)cc1)c1ccc(NC(=O)N2CCN(c3cc4c(cc3F)c(=O)c(C(=O)O)cn4C3CC3)CC2)cc1
inactive: HCT-15 colon 101% | HT29 colon 98% | SNB-75 CNS 90.7% | SNB-19 CNS 88.1% | U251 CNS 98.9% | PC-3 prostate 96.6% | SK-MEL-5 melanoma 96.8% | UACC-62 melanoma 78.2% | LOX IMVI melanoma 83.7% | SK-MEL-28 melanoma 90.6% | SK-MEL-2 melanoma 105% | EKVX NSCLC 94.5% | SN12C renal 92.6% | UO-31 renal 77.9% | TK-10 renal 92.5% | ACHN renal 106% | CAKI-1 renal 95.2% | CCRF-CEM leukemia 90.9% | MOLT-4 leukemia 99.5%

Cc1nc(N)nc(N[C@@H](C)c2nc3cccc(NCc4ccc(C(=O)NO)cc4)c3c(=O)n2-c2ccccc2)n1
inactive: HCT-15 colon 110% | HT29 colon 77.3% | SNB-75 CNS 69.6% | SNB-19 CNS 71.3% | U251 CNS 52.7% | PC-3 prostate 88% | SK-MEL-5 melanoma 77.3% | UACC-62 melanoma 59.1% | LOX IMVI melanoma 72.8% | SK-MEL-28 melanoma 70% | SK-MEL-2 melanoma 74.7% | EKVX NSCLC 76.8% | SN12C renal 84.5% | UO-31 renal 68.4% | TK-10 renal 80.3% | ACHN renal 101% | CAKI-1 renal 77.5% | CCRF-CEM leukemia 23.2% | MOLT-4 leukemia 32.9%

c1ccc2cc(Cn3c(-c4cccc5ccccc45)[n+](Cc4ccc5ccccc5c4)c4c5ccccc5c5ccccc5c43)ccc2c1
active: HCT-15 colon -60.4% | HT29 colon -49.5% | SNB-75 CNS -66.3% | SNB-19 CNS -82.7% | U251 CNS -91.1% | PC-3 prostate -46.7% | SK-MEL-5 melanoma -98.1% | UACC-62 melanoma -74.5% | LOX IMVI melanoma -84.3% | SK-MEL-28 melanoma -61.5% | SK-MEL-2 melanoma -72.5% | EKVX NSCLC -77.2% | SN12C renal -82% | UO-31 renal -89.2% | TK-10 renal -79.8% | ACHN renal -92.6% | CAKI-1 renal -96.7% | CCRF-CEM leukemia -17.4% | MOLT-4 leukemia -55.3%

O=c1ccc(-c2nc(N3CCOCC3)c3ccccc3n2)c[nH]1
inactive: HCT-15 colon 99.1% | HT29 colon 101% | SNB-75 CNS 81.1% | SNB-19 CNS 98.7% | U251 CNS 99.1% | PC-3 prostate 93.5% | SK-MEL-5 melanoma 88.3% | UACC-62 melanoma 55.5% | LOX IMVI melanoma 98.3% | SK-MEL-28 melanoma 97.6% | SK-MEL-2 melanoma 108% | EKVX NSCLC 59.2% | SN12C renal 94.6% | UO-31 renal 83.1% | TK-10 renal 87.3% | ACHN renal 93.1% | CAKI-1 renal 95.9% | CCRF-CEM leukemia 108% | MOLT-4 leukemia 110%

O=S(=O)(NCCNc1nccc(-c2c(-c3cccc(O)c3)nc3occn23)n1)c1ccc(C(F)(F)F)cc1
inactive: HCT-15 colon 108% | HT29 colon 72.9% | SNB-75 CNS 92.5% | SNB-19 CNS 115% | U251 CNS 104% | PC-3 prostate 99.7% | SK-MEL-5 melanoma 55.7% | UACC-62 melanoma 26.7% | LOX IMVI melanoma 75.1% | SK-MEL-28 melanoma 58.3% | SK-MEL-2 melanoma 93.7% | EKVX NSCLC 105% | SN12C renal 102% | UO-31 renal 93.9% | TK-10 renal 137% | ACHN renal 84.4% | CAKI-1 renal 69.6% | CCRF-CEM leukemia 106% | MOLT-4 leukemia 111%

CCN1C(=O)/C(=C/C(=O)OC)S/C1=N\NC(=O)c1cc2ccc1/C=C\c1ccc(cc1)/C=C\2
inactive: HCT-15 colon 68.4% | HT29 colon 45.2% | SNB-75 CNS 78.8% | SNB-19 CNS 85.6% | U251 CNS 84.4% | PC-3 prostate 56.7% | SK-MEL-5 melanoma 92.5% | UACC-62 melanoma 78.6% | LOX IMVI melanoma 73.5% | SK-MEL-28 melanoma 100% | SK-MEL-2 melanoma 94.2% | EKVX NSCLC 93.6% | SN12C renal 95% | UO-31 renal 79% | TK-10 renal 93.5% | ACHN renal 93.4% | CAKI-1 renal 89.5% | CCRF-CEM leukemia 33.9% | MOLT-4 leukemia 37.2%

O=C(/C=C(O)/C=C/c1ccc(SC(F)(F)F)cc1)/C=C/c1ccc(SC(F)(F)F)cc1
inactive: HCT-15 colon 88.5% | HT29 colon 83.2% | SNB-75 CNS 115% | SNB-19 CNS 90.3% | U251 CNS 66.5% | PC-3 prostate 81% | SK-MEL-5 melanoma 91.4% | UACC-62 melanoma 75.9% | LOX IMVI melanoma 72% | SK-MEL-28 melanoma 100% | SK-MEL-2 melanoma 101% | EKVX NSCLC 111% | SN12C renal 94.2% | UO-31 renal 73.1% | TK-10 renal 101% | ACHN renal 102% | CAKI-1 renal 96% | CCRF-CEM leukemia 60.7% | MOLT-4 leukemia 76.1%

COC(=O)/C=C1\S/C(=N\NC(=O)c2cc3ccc2/C=C\c2ccc(cc2)/C=C\3)N(Cc2ccccc2)C1=O
inactive: HCT-15 colon 27.8% | HT29 colon 12.4% | SNB-75 CNS 51.2% | SNB-19 CNS 56.9% | U251 CNS 55% | PC-3 prostate 17.8% | SK-MEL-5 melanoma 82.3% | UACC-62 melanoma 51.9% | SK-MEL-28 melanoma 101% | SK-MEL-2 melanoma 85.6% | EKVX NSCLC 77.7% | SN12C renal 61.2% | UO-31 renal 45% | TK-10 renal 95.5% | ACHN renal 46.1% | CAKI-1 renal 65.8%
active: LOX IMVI melanoma 6.21% | CCRF-CEM leukemia 3.83% | MOLT-4 leukemia 1.09%

O=C(Nc1ccc(Cl)cc1)c1cc(NCc2cc(O)ccc2O)ccc1O
inactive: HCT-15 colon 68.5% | HT29 colon 88.6% | SNB-75 CNS 101% | SNB-19 CNS 91.4% | U251 CNS 71.8% | PC-3 prostate 45.2% | SK-MEL-5 melanoma 82.9% | UACC-62 melanoma 65.5% | LOX IMVI melanoma 84.3% | SK-MEL-28 melanoma 99.2% | SK-MEL-2 melanoma 78.8% | EKVX NSCLC 94.1% | SN12C renal 76.1% | UO-31 renal 52.2% | TK-10 renal 97.3% | ACHN renal 89.6% | CAKI-1 renal 99.5% | MOLT-4 leukemia 59.8%
active: CCRF-CEM leukemia 5.54%

CCOC(=O)[C@@H]1CCCN(S(=O)(=O)c2ccc(S(=O)(=O)N(CC)CC)c(F)c2)C1
inactive: HCT-15 colon 84.4% | HT29 colon 83% | SNB-75 CNS 90.9% | SNB-19 CNS 69.2% | U251 CNS 82.2% | PC-3 prostate 84% | SK-MEL-5 melanoma 18.8% | UACC-62 melanoma 59.4% | LOX IMVI melanoma 62.2% | SK-MEL-28 melanoma 93.4% | SK-MEL-2 melanoma 62.6% | EKVX NSCLC 46.9% | SN12C renal 85.4% | UO-31 renal 69% | TK-10 renal 81.4% | ACHN renal 75% | CAKI-1 renal 64.1% | CCRF-CEM leukemia 85.1% | MOLT-4 leukemia 79.4%

CCCCCCNC(=O)Nc1ccc2cc3ccc(NC(=O)NCCCCCC)cc3nc2c1
inactive: HCT-15 colon 88.7% | HT29 colon 20.2% | PC-3 prostate 21.5% | SK-MEL-2 melanoma 11.3% | EKVX NSCLC 48.7% | UO-31 renal 94.2% | TK-10 renal 97.8% | ACHN renal 96.7% | CAKI-1 renal 71.4%
active: SNB-75 CNS -16.3% | SNB-19 CNS -47.9% | U251 CNS -89.1% | SK-MEL-5 melanoma 3.38% | UACC-62 melanoma -79% | LOX IMVI melanoma -79.7% | SK-MEL-28 melanoma -65.4% | SN12C renal -72.7% | CCRF-CEM leukemia 0.631% | MOLT-4 leukemia -45%

CCCCCN1C=C/C(=C\C(=O)N(C)c2ccc(Oc3ccccc3)cc2)c2ccccc21
inactive: HCT-15 colon 98.4% | HT29 colon 53.6% | SNB-75 CNS 104% | SNB-19 CNS 88.2% | U251 CNS 80.1% | PC-3 prostate 77.6% | SK-MEL-5 melanoma 62.6% | UACC-62 melanoma 76.9% | LOX IMVI melanoma 86.6% | SK-MEL-28 melanoma 102% | SK-MEL-2 melanoma 98% | EKVX NSCLC 56.6% | SN12C renal 87.5% | UO-31 renal 85.3% | TK-10 renal 92.1% | ACHN renal 102% | CAKI-1 renal 93.1% | CCRF-CEM leukemia 75.4% | MOLT-4 leukemia 70.8%
